Source: PubChem (The Scripps Research Institute Molecular Screening Center)
An excerpt weighted towards active compounds, which were near 2.9% of everything screened.
PME-1 primary = PME-1 inhibitors via competitive probe labeling, primary screen, biochemical, fluorescence polarization, FP-Rh probe, HTS; inhibition, % at 5.9 µM; hit rate 0.53% among 320,000; recombinant PME-1; AID 2130, 2009; Protein phosphatase methylesterase 1 (Homo sapiens), Q9Y570;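 active = inhibition above the campaign mean of all compounds plus 3 SD, cut at about 26% in these data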;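 also: competitive labeling of PME-1 active site by serine hydrolase directed probe; 0% = PME-1 with DMSO and 100% = wells lacking PME-1 enzyme; inhibitors block probe labeling so polarization falls and inhibition rises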
Target sequence (Q9Y570 whole entry, looked up): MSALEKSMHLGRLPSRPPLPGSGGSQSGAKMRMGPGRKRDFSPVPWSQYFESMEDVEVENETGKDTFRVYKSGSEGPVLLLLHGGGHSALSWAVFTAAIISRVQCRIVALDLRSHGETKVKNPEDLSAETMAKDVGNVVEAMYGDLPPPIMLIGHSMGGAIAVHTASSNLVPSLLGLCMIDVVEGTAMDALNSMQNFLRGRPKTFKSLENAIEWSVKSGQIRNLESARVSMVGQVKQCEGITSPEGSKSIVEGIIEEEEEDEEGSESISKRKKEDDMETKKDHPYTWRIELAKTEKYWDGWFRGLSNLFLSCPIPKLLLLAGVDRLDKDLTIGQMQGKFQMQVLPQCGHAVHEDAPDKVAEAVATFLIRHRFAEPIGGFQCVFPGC
PAFAH1B3 inh = PAFAH1B3 enzyme inhibitors, primary screen, biochemical, fluorescence polarization, human | hit rate 0.28% among 340,000 | inhibition, % at 3.39 µM | recombinant PAFAH1B3, FP-rhodamine probe;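 active = inhibition above the screen-wide average of all tested compounds plus 3 SD, cut at about 25% in these data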;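 also: 0% = enzyme with DMSO only and 100% = wells lacking PAFAH1B3 protein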
PAFAH1B2 inh = PAFAH1B2 enzyme inhibitors, primary screen, biochemical, fluorescence polarization, human; Platelet-activating factor acetylhydrolase IB subunit alpha2 (Homo sapiens), P68402; recombinant PAFAH1B2, FP-rhodamine activity probe; inhibition, % at 3.39 µM; hit rate 1.2% among 340,000; AID 492953, 2010;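 active = inhibition above the mean of all tested compounds plus 3 SD, cut at about 24% in these data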;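 also: 0% = enzyme with DMSO and 100% = wells lacking PAFAH1B2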
Target sequence (P68402 whole entry, looked up): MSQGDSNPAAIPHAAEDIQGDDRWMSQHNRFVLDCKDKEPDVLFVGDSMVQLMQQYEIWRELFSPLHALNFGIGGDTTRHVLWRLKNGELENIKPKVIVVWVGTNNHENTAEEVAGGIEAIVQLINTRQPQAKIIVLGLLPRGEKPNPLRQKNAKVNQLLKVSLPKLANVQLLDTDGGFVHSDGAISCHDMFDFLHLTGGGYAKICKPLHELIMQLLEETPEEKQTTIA
PAFAH2 FP inh = PAFAH2 enzyme inhibitors, primary screen, biochemical, fluorescence polarization, human | Platelet-activating factor acetylhydrolase 2, cytoplasmic (Homo sapiens), Q99487 | recombinant PAFAH2, FP-rhodamine activity probe | inhibition, % at 3.39 µM | hit rate 0.99% among 340,000;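 active = inhibition above the mean over all tested compounds plus 3 SD, cut at about 30% in these data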;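 also: inhibitors block probe labeling of enzyme so polarization drops; 0% = enzyme with DMSO and 100% = wells lacking PAFAH2 protein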
pPAFAH inh = pPAFAH enzyme inhibitors, primary screen, biochemical, fluorescence polarization, human. Platelet-activating factor acetylhydrolase (Homo sapiens), Q13093. recombinant pPAFAH, FP-rhodamine probe fluorescence polarization. inhibition, % at 3.39 µM. hit rate 1.5% among 330,000;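 active = inhibition above the mean inhibition across the screen plus 3 SD, cut at about 25% in these data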;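 also: inhibitors block binding of the rhodamine activity-based probe so polarization drops; 0% = enzyme with DMSO and 100% = wells lacking pPAFAH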
Fam108B counter = mouse Fam108B serine hydrolase inhibitors, primary screen, counter-screen for RBBP9 inhibitor project, biochemical, fluorescence polarization; recombinant Fam108B, FP-Rh probe fluorescence polarization; inhibition, % at 9.51 µM; hit rate 0.33% among 300,000; AID 1947, 2009;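 active = inhibition above the screen mean inhibition plus 3 SD, computed separately per campaign, cut at about 18% in these data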;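 also: inhibitors lower polarization as less probe binds the enzyme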
Fam108b inh conf = mouse Fam108b serine hydrolase inhibitors, confirmation, counter-screen for RBBP9 inhibitor project, biochemical, fluorescence polarization, triplicate; recombinant Fam108b, FP-Rh probe fluorescence polarization; hit rate 44% among 930; shares compounds with Fam108B counter; AID 1978, 2009; inhibition, % at 9.51 µM;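 active = inhibition above a limit from the primary screen, the mean over all compounds plus 3 SD, cut at about 19% in these data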;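 also: 0% = median of active Fam108b wells and 100% = catalytically dead S170A mutant; inhibitors free the probe so polarization falls as inhibition rises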
Fam108b inh = inhibition of mouse Fam108b by HTS hits, late-stage follow-up, biochemical, gel-based ABPP, soluble recombinant form. fluorophosphonate probe. hit rate 44% among 260. inhibition, % at 20 µM. shares compounds with Fam108B counter; in the data active = inhibition above about 40%
pPAFAH FP conf = pPAFAH (PLA2G7) enzyme inhibitors, confirmation, biochemical, fluorescence polarization, human. shares compounds with pPAFAH inh. recombinant pPAFAH, FP-Rh probe fluorescence polarization. inhibition, % at 3.39 µM. hit rate 72% among 2,300;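 active = mean inhibition of the triplicate above the hit cutoff set for the earlier primary screen, cut at about 25% in these data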;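 also: 0% = enzyme with DMSO and 100% = wells lacking pPAFAH enzyme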
Starred values were filed as active, the others as inactive; / = no result shown.

SMILES	PME-1 primary	PAFAH1B3 inh	PAFAH1B2 inh	PAFAH2 FP inh	pPAFAH inh	Fam108B counter	Fam108b inh conf	pPAFAH FP conf	others
C/C(=N\OCc1nc2ccccc2c(=O)n1/N=C/c1cc(C)cc([N+](=O)[O-])c1O)c1ccccc1	-4.9	3.6	0.0	1.6	45.6*	24.0*	17.1	4.3
CC1=NN(c2cccc(C(=O)O)c2)C(=O)/C1=C\C=C\c1ccco1	-6.8	13.0	10.1	48.5*	44.8*	24.4*	29.4*	32.0*
COc1cc(NC(=O)C2CCN(S(=O)(=O)c3cccnc3)CC2)cc(OC)c1OC	3.8	5.6	-0.9	-2.9	1.4	8.1	/	/
O=C(COC(=O)CNC(=O)c1ccccc1F)NC12CC3CC(CC(C3)C1)C2	3.5	2.4	2.1	-1.5	5.6	/	/	/
COc1ccc(Cl)cc1S(=O)(=O)N1CCN(C(=O)c2n[nH]c(=O)c3ccccc23)CC1	/	-2.3	0.4	3.9	4.6	/	/	/
NS(=O)(=O)c1ccc(NC(=O)COC(=O)/C(=C/c2cccs2)c2cccs2)cc1	-5.5	-7.8	-1.2	-23.3	-6.5	-7.7	/	/
CC(C)(C)CN1CCN(Cc2nc(-c3ccc(F)cc3)cs2)CC1CCO (stereo not given)	-0.5	8.2	1.6	5.8	3.5	-1.2	/	/
O=C(Nc1cccc(-c2csc(Nc3ccc(Cl)cc3)n2)c1)c1cc([N+](=O)[O-])cc(C(F)(F)F)c1	35.5*	49.4*	39.3*	52.5*	40.5*	58.9*	67.6*	20.9	Fam108b inh=100.0*
CSc1nsc(/C=C/Nc2ccc(O)cc2C)c1C#N	50.6*	13.6	12.1	22.1	48.0*	21.2*	13.9	9.4
Cc1ccc(NC(=O)CN2C(=O)N/C(=C/c3cccn3-c3ccc(C(=O)O)cc3)C2=O)cc1	-9.6	24.2	10.0	52.5*	70.5*	43.5*	39.4*	40.9*	Fam108b inh=0.0
O=C(COc1ccc(C(=O)c2ccccc2)cc1)NCc1ccc(F)cc1	6.1	-5.3	-3.6	-5.7	8.3	4.5	/	/
CC1=NN(c2ccccc2)C(=O)/C1=C/c1c(O)n(-c2ccc(F)c(Cl)c2)[nH]c1=O	68.0*	/	/	/	74.7*	66.8*	65.4*	47.0*	Fam108b inh=0.0
COc1ccc(NC(=S)NNc2ccc(S(=O)(=O)Nc3ccccc3C(=O)O)cc2[N+](=O)[O-])cc1	49.8*	27.4*	15.7	63.9*	58.0*	51.8*	15.4	81.9*
Oc1c(Br)cc(Br)c(/C=N/n2c(-c3ccccc3)n[nH]c2=S)c1Br	37.9*	0.9	9.4	31.0*	41.6*	19.1*	16.0	53.4*
Cc1nc(S(=O)(=O)Cc2ccccc2)nc2c1CCC2	2.1	4.0	-0.3	-4.6	6.1	-0.6	/	/
Cc1nn(-c2ccccc2)c(Cl)c1/C=N/Nc1ccc(S(=O)(=O)Nc2ccccc2C(=O)O)cc1[N+](=O)[O-]	51.4*	10.3	13.4	26.3	46.5*	32.8*	50.8*	78.1*
Cc1cccc(C)c1NC(=O)CSc1nnc(-c2ccco2)c(-c2ccco2)n1	0.0	17.8	3.6	45.3*	58.5*	26.1*	14.3	22.9
Cc1cc(C)c(S(=O)(=O)/N=C2\C=C(Nc3ccc(C(=O)O)cc3)C(=O)c3ccccc32)c(C)c1	15.2	59.7*	26.1*	36.1*	41.9*	40.4*	59.0*	39.7*	Fam108b inh=0.0
CCc1ccc(S(=O)(=O)/N=C2\C=C(Nc3ccc(O)cc3)C(=O)c3ccccc32)cc1	40.2*	65.8*	31.1*	37.2*	34.8*	20.1*	17.1	33.1*
CCCCCCCCCCCCCCCC[n+]1ccc(/C=N/O)cc1	56.4*	61.0*	32.7*	27.1	50.3*	40.8*	44.5*	39.7*
Cn1c(=O)c(N)c2c3c(c(Br)ccc31)C(=O)c1ccccc1-2	37.0*	38.3*	28.7*	40.0*	42.6*	29.4*	25.7*	39.4*
COc1cccc(C(=O)N(Cc2nc(-c3ccc(C)cc3)no2)C(C)C)c1	-5.8	-9.1	2.4	-2.5	0.4	1.9	/	/
Cc1ccc(C(=O)c2ccccc2C(=O)OCC(=O)NC(=O)NC(C)(C)C)cc1	-9.0	1.4	2.8	14.2	-6.4	-7.3	/	/
O=C(CCNS(=O)(=O)c1ccccc1C(F)(F)F)NC1CCCCCC1	/	3.2	1.6	-0.1	/	/	/	/
CCc1ccc(S(=O)(=O)/N=C2\C=C(Nc3cccc(C(=O)O)c3)C(=O)c3ccccc32)cc1	29.2*	62.7*	38.9*	62.2*	37.4*	57.4*	78.1*	40.1*	Fam108b inh=40.0*
SMILES	PME-1 primary	PAFAH1B3 inh	PAFAH1B2 inh	PAFAH2 FP inh	pPAFAH inh	Fam108B counter	Fam108b inh conf	pPAFAH FP conf	others
COc1ccc(S(=O)(=O)N(C)C[C@H]2Oc3ccc(NS(=O)(=O)c4ccccc4)cc3CC(=O)N([C@H](C)CO)C[C@@H]2C)cc1	/	10.7	11.1	4.5	15.4	/	/	/
CCCC(=O)Nc1cccc(Oc2ccc3c(c2)C(=O)NC3=O)c1	-8.2	5.7	6.6	5.1	-10.1	-2.6	/	/
Cc1cccc(NC(=O)CSc2nc(C3CC3)nc3ccccc23)c1	3.8	-1.5	5.5	-11.7	3.4	0.6	/	/
CC(=O)Oc1ccc2c(c1)Oc1cc(OC(C)=O)ccc1C21OC(=O)c2ccccc21	120.9*	129.0*	110.3*	123.8*	99.3*	106.9*	144.7*	89.6*	Fam108b inh=0.0
Cc1nn(-c2ccc(Br)cc2)c(=O)c2ccccc12	93.2*	4.9	0.8	3.3	51.1*	88.4*	-11.5	3.1
Cc1cc(C(C#N)c2ccc(Cl)cc2)c(Cl)cc1NC(=O)c1cc(I)cc(I)c1O (stereo not given)	40.2*	10.7	11.0	13.0	46.5*	25.3*	41.7*	40.8*	Fam108b inh=45.0*
O=C(N=C1SC2CS(=O)(=O)CC2N1c1ccc(F)cc1)C1CC1 (stereo not given)	5.4	9.2	1.4	2.8	3.0	0.6	/	/
CCSc1nnc(N(CCC#N)CCC#N)s1	-0.2	8.6	7.7	-9.2	-0.1	5.9	/	/
CCOC(=O)C1=C(C)NC(=O)NC1c1ccc(N(C)C)cc1 (stereo not given)	/	-3.6	-5.0	-1.3	/	/	/	/
